Bioassay records (PubChem BioAssay)
POLH inh = inhibitors of human DNA polymerase eta | recombinant Pol eta, fluorescent DNA replication assay | Potency, µM (highest dose often 114 µM), actives largely listed as inhibitors | 1.2% of 390,000 active | AID 588591
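Pol eta at 10 nM preincubated with compounds 15 min at room temperature; reaction started with fluorescent substrate (50 nM final) and read kinetically at 0 and 10 min.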
Pol kappa inh = inhibitors of human DNA polymerase kappa. Q9UBT6. purified Pol kappa, fluorescent DNA synthesis assay, 10 min. Potency, µM (doses to about 107 µM), most hits filed as inhibitors. 0.53% of 400,000 active
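Inhibition of 10 nM Pol kappa is measured by a fluorescent read-out at 0 and 10 min following addition of 50 nM substrate (final), with a 15-min room-temperature compound preincubation.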
POLI inh = DNA polymerase iota (human) inhibition; Pol iota fluorescent replication assay, 10 min; Potency, µM (series often up to 115 µM), actives largely listed as inhibitors; 1% of 390,000 active
Target sequence (Q9UNA4 whole entry, looked up): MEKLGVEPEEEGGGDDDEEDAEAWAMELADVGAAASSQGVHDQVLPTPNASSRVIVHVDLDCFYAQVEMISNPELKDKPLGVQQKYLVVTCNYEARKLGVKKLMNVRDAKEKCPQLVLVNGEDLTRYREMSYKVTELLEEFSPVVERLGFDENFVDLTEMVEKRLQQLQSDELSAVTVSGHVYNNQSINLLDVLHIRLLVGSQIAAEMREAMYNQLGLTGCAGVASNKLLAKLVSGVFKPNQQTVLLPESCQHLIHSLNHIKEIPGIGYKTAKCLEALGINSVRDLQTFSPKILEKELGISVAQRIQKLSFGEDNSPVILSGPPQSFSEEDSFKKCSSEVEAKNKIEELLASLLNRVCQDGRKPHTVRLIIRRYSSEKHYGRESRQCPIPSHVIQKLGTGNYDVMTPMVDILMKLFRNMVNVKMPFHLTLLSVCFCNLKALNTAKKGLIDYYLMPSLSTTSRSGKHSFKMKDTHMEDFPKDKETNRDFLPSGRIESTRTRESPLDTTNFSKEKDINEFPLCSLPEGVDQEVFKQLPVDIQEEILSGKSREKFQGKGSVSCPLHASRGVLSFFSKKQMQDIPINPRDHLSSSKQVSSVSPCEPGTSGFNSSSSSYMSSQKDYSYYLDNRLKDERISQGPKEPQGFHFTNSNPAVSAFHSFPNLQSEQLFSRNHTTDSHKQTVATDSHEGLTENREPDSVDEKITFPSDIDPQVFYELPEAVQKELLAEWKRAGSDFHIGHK
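Pol iota at 10 nM preincubated 15 min with compounds at room temperature; reaction started with fluorescent substrate, 50 nM final. Fluorescence read kinetically at 0 and 10 min; buffer-only wells as negative control.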
Pol beta inh = inhibitors of human DNA polymerase beta; P06746; Pol beta primer extension/strand displacement, fluorescence kinetic; Potency, µM (series often up to 114 µM), hits mostly inhibitors; 1.3% of 340,000 active
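Enzyme-only controls used 10 nM Pol beta; buffer lacking enzyme served as negative control. Compound preincubated 15 min, then 50 nM substrate added; 0 and 10 min reads at room temperature.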
APEX1 inh = inhibitors of human APE1 endonuclease; P27695; recombinant APE1, TAMRA/BHQ-2 abasic DNA cleavage fluorescence; Potency, µM (doses to about 65.8 µM), actives largely listed as inhibitors; 0.35% of 350,000 active; AID 2517; also: nearly all actives have a fitted effect of over 55% in size
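Activity was derived from the fluorescence gain between first and third kinetic reads (60 s intervals, ex 525/em 598 nm) after 50 nM THF-abasic TAMRA/BHQ-2 duplex was added to 0.75 nM APE1 preincubated 15 min with compound.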
L3MBTL1 inh = L3MBTL1 (human) inhibition | AlphaScreen L3MBTL1–H3K9me1 peptide binding | Potency, µM (doses to about 57.1 µM), usual class: inhibitors | 0.66% of 230,000 active | AID 485360; also: nearly all actives have a fitted effect of over 60% in size
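AlphaScreen proximity signal between nickel-chelate acceptor and streptavidin donor beads (final 10 ug/mL) reports binding of 50 nM L3MBTL1 to 75 nM biotin-H3 K9me1 peptide; complex incubated with compounds 30 min at room temperature; cefsulodin titration as control.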
Hits are given with their value; 0 = inactive; ? = inconclusive; - = no result shown; ! = a repeat was not active; [ ] = dose if it differs, or a comment. Compounds with a hit are over-represented: about 2.5% of the library has one in this group of screens. Calls follow the shape of the dose curve; as a rule, active = well fitted curve in the direction sought with a large enough effect; inconclusive = small, poorly fitted or top-dose-only effect, or another doubt; inactive = no such curve, though single readings can be large; an effect the other way counts as inactive or inconclusive.

SMILES | POLH inh | Pol kappa inh | POLI inh | Pol beta inh | APEX1 inh | L3MBTL1 inh
O=C1CCC2(CCCC2)c2ccccc21 | 0 | - | - | - | - | -
Oc1ccc2c(c1)OC(c1ccc(O)c(O)c1)C(O)C2 (configuration not stated) | - | 10µM | - | - | ? | -
CC1(C)CCC(C)(C)c2cc(C(=O)Nc3ccc(C(=O)O)cc3)ccc21 | - | 0[19.4 µM] | - | - | 0 | -
Cc1[nH]n(-c2ccccc2)c(=O)c1C(c1cc(Cl)ccc1O)c1c(C)[nH]n(-c2ccccc2)c1=O | ? | 0 | ? | 0 | - | -
O=c1c(-c2ccc(Cl)cc2)coc2c(CN3CCCCC3)c(O)ccc12 | 0 | 0 | 32µM | 0 | 0 | 0
CCCCN1C[C@H](c2ccccc2)[C@@H](CC(=O)NC)C1=O | 0 | - | - | - | - | -
CC(C)C(=O)Nc1cccc(COc2cccc(CN(Cc3ccccc3)C(=O)OC(C)(C)C)c2)c1 | 0 | 0 | 0 | - | - | -
CCOC(=O)N1CCN(C(=O)CSCc2nc(-c3ccccc3C)oc2C)CC1 | 0 | 0 | 0 | 0 | 0 | 0
COc1ccc(/C=C/C(=O)NCc2ccccn2)cc1 | 0 | 0 | 0 | 0 | 0 | 0
CCCN1C(=O)/C(=C/C=C2\N(CC)c3ccccc3C2(C)C)SC1=S | 56µM | 0 | 0 | 0 | 0 | 0
CCN(CC)CCNc1ncnc2c1[nH]c1ccc(OC)cc12 | - | - | - | 0 | 0 | 0
COc1ccc(C(NC(=O)/C=C/c2ccco2)c2ccc(OC)cc2)cc1 | ? | 0 | ? | 15.8µM | ? | 0
CSc1ccc(C2C(C#N)=C(N)Oc3cc4c(cc32)OCO4)cc1 (configuration not stated) | 0 | 89µM | 0 | 0 | 0 | -
COc1ccc(N(C(=O)c2snc(C(N)=O)c2N)C(C(=O)NC2CCCC2)c2cc(OC)ccc2OC)c(OC)c1 (configuration not stated) | 0 | 0 | 0 | 0 | 0 | -
COc1ccccc1CCNC(=O)Cc1c(C)c2cc3c(C)coc3cc2oc1=O | 0 | 0 | 0 | 0 | - | -
O=C(CCCn1c(=O)c2cccn2c2ccccc21)Nc1cccc(Cl)c1 | - | 0 | 0 | 45µM | - | -
CN(C)/C=C1\SC(=S)N(c2ccc(F)cc2)C1=O | 0 | 0 | 0 | 0 | 0 | -
CN1C(=O)C2C(c3ccc(N(C)C)cc3)=NN(Cc3ccccc3)C2C1=O (configuration not stated) | 0 | 0 | 0 | 0 | 0 | 0
CCCCc1ccc(CC(=O)NO)cc1 | - | 0 | 0 | - | - | -
Cc1c(CCC(=O)O)c(=O)oc2cc(OCc3cccc(F)c3)ccc12 | 0 | 0 | 0 | 0 | 0 | -
CCOc1ccc(C(=O)NCc2ccco2)cc1 | ? | ? | ? | 22.4µM | ? | 0
CN(C)c1ccc(/C=C/c2sc3ccccc3[n+]2CCCCI)cc1 | - | 50.1µM | 79.4µM | - | - | -
O=C1ON=C(c2ccccc2)/C1=C\c1ccco1 | 0 | 0 | 0 | 32µM | ? | 22µM
O=C(CSc1nc2c(oc3ccccc32)c(=O)n1Cc1ccco1)Nc1cccc(Cl)c1 | 0 | 0 | 0 | 0 | - | -
O=C(O)c1cccc(N2C(=O)C3C4C=CC(C4=C(c4ccccc4)c4ccccc4)C3C2=O)c1 (configuration not stated) | 0 | 0 | 0 | 50.1µM | 0 | ?
SMILES | POLH inh | Pol kappa inh | POLI inh | Pol beta inh | APEX1 inh | L3MBTL1 inh
O=C(CSc1ccc2nnc(-c3cccnc3)n2n1)NCc1ccco1 | 0 | 0 | 0 | 0 | 0 | -
CCOC(=O)COc1cc(-n2c(=S)[nH]c3cc(OC)c(OC)cc3c2=O)c(Cl)cc1Cl | 0 | 0 | 0 | 0 | 0 | 0.71µM
Cc1ccc(NC2=C/C(=N/S(=O)(=O)c3cccs3)c3ccccc3C2=O)cc1C | 0 | 0 | 0 | 0 | 0 | 0
O=C(N/N=C/c1c(O)ccc2ccccc12)c1ccc(CO)nc1 | 0 | 0 | 0 | 0 | 0 | 3.5µM
CCOc1ccc(C(=O)Nc2ccc(S(=O)(=O)N3CCOCC3)cc2)cc1OCC | 0 | 0 | 0 | 0 | 0 | 0
O=C1S/C(=C\C=C\c2ccco2)C(=O)N1c1ccccc1 | 44.7µM | 44.7µM | 12.6µM | 31.6µM | 28.2µM | ?
O=C(Cn1nnc(-c2ccccc2)n1)NCC(=O)Nc1ccc(F)c(F)c1F | 0 | 0 | 0 | - | 0 | 0
CCCC[n+]1ccn(-c2nc3ccccc3nc2[N-]S(=O)(=O)c2cccs2)c1 | 0 | 0 | 0 | 18µM | 0 | 0
Cc1cc(C)cc(C(=O)NCC(=O)OCC(=O)N2c3ccccc3NC(=O)C2(C)C)c1 | 0 | 0 | 0 | 14.1µM | ? | 17.8µM
COc1ccc2cc3c(N)nn(C(=O)c4ccc(OC)c(OC)c4)c3nc2c1 | ? | 0 | 0 | 15.8µM | 0 | 0
CC(C)/C(C=O)=C(/NC1CCCCC1)c1ccccc1 | 0 | 0 | 0 | - | - | -
Cc1nc2ccccc2n1CCc1nc2c3ccccc3nc(SCC(=O)NCc3ccco3)n2n1 | ? | 0 | ? | 40µM | 0 | 0
CCC(Sc1nc2cc(OC)c(OC)cc2c(=O)n1CCc1ccc(Cl)cc1)C(=O)NCCOC (configuration not stated) | 0 | 0 | 0 | 0 | - | -
O=c1[nH]c2cc3c(cc2cc1CN(Cc1ccccc1)Cc1nnnn1Cc1ccco1)OCCO3 | ? | ? | 18µM | 32µM | 0 | ?
O=C(N/N=C/c1ccc(O)c(O)c1)c1ccc(CSc2cccc3cccnc23)cc1 | 3.55µM | ? | ? | 3.16µM | 0 | -
COCOc1cc(O)c2c(=O)c(OCOC)c(-c3ccc(OCOC)c(OCOC)c3)oc2c1 | ? | 79µM | ? | - | - | -
C=CCn1c(Sc2ncc([N+](=O)[O-])s2)n[nH]c1=O | 0 | 0 | 10µM | 0 | 0 | 0
COc1ccc(/C=C2\SC(=S)N(CCC(=O)N3CCCCC3CCO)C2=O)cc1 (configuration not stated) | ? | ? | 28.2µM | ? | 0 | -
Cc1ccc(C)c(N2CCN(S(=O)(=O)c3ccc4[nH]c(=O)ccc4c3)CC2)c1 | ? | 0 | ? | 28µM | 0 | 0
CCOC(=O)C1CCN(C(=O)COC(=O)c2ccc([N+](=O)[O-])o2)CC1 | 79.4µM | 0 | 50.1µM | - | 0 | 0
O=C(CN1CCN(c2ccccc2F)CC1)NC(=O)NCc1ccco1 | 0 | ? | ? | 31.6µM | ? | -
O=c1nc(Oc2ccccc2)nc2ncccn12 | 0 | - | - | - | - | -
CCNc1nc(NCC)n2c(SCC(=O)Nc3cccc(Cl)c3)nnc2n1 | 14µM | ? | ? | - | 27µM | ?
